Screening data as filed in PubChem BioAssay.
Sampled rows, rich in hits. Any-hit rate of the full collection: about 0.96%.
TRHR PAM – qHTS for Small Molecule Agonists and Allosteric Enhancers of Human TRH Receptor: Primary Screen for Enhancers | Thyrotropin-releasing hormone receptor (Homo sapiens), P34981 | 360,000 compounds, 0.66% hits | AID 493056, 2011 | TRHR cells, fluo-8 calcium fluorescence, EC20 TRH enhancement | enhancement, % at 2 µM; in the data active = enhancement above about 30%; also: 0% is about no effect
Target sequence (P34981 whole entry, looked up): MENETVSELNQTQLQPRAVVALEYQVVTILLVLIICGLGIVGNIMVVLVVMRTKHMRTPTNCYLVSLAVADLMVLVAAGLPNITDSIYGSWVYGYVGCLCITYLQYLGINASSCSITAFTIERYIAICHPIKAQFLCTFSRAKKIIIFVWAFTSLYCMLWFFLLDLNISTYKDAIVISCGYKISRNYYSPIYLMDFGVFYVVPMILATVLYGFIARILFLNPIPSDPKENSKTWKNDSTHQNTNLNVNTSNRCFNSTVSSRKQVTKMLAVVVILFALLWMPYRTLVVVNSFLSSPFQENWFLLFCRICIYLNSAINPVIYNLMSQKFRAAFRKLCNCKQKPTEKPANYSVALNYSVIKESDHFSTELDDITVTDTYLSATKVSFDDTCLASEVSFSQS
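Enhancer read-out: after compound pinning and an initial kinetic agonist-mode read, an EC20 of TRH (10 nM final) was injected and fluo-8 calcium signal (Ex 480/Em 530) followed at 1 s/cycle for 100 cycles in TRHR-expressing cells.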
TRHR agonist – qHTS for Small Molecule Agonists and Allosteric Enhancers of Human TRH Receptor: Primary Screen for Agonists; Thyrotropin-releasing hormone receptor (Homo sapiens), P34981; TRHR cells, calcium flux fluo-8, FDSS agonist mode; activation, % at 2 µM; 360,000 compounds, 0.18% hits; in the data active = activation above about 30%; also: 0% is about no effect
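TRHR-expressing cells, plated overnight in medium with 10% serum, were loaded with fluo-8 calcium dye at room temperature. After a 10 s baseline, library compound was pin-added and calcium release was recorded kinetically (ex 480/em 530) as agonist response.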
TRPML1 blocker – qHTS for Inhibitors of the Human Mucolipin Transient Receptor Potential 1 (TRPML1). TRPML1-inducible cells, Ca2+ dye fluorescence, FDSS; hits give low values; inhibition of EC80 agonist-evoked calcium signal. activity change, negative = inhibition, % (concentration not given with the values). 390,000 compounds, 0.02% hits; in the data active = activity change below about -50%; inconclusive = between about -30% and that limit;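 also: stimulus is agonist 54-4 at its EC80 concentration; % is scaled to controls: 0 for no effect and ±100 for the full control effect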
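TRPML1-DL cells, Tet-induced overnight (~16 h, 37 °C) at 1,500 cells/well, were loaded with Ca8 no-wash dye plus quencher for 45-90 min at room temperature. Compounds were pinned during FDSS kinetic reading; agonist 54-4 at EC80 (4 uM final) then added.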
TRPV1 ag – HTS Assay for Compounds that Act as Agonists of the Vanilloid Receptor 1 | Transient receptor potential cation channel subfamily V member 1 (Homo sapiens), Q8NER1 | AID 540275, 2011 | activation, % at 8.33 µM | TRPV1-expressing cells, Fluo-8 calcium influx, agonist mode | 320,000 compounds, 0.19% hits; in the data active = activation above about 80%; inconclusive = between about 30% and that limit; also: 0% is about no effect
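Fluo-8 calcium influx in TRPV1-expressing cells, kinetic read (ex 480/em 520 nm). Compound added and read 3 min for agonist activity, followed by capsaicin at EC20 final and 2 min further read for enhancement.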
TRPML1 ag – qHTS for Agonists of the Human Mucolipin Transient Receptor Potential 1 (TRPML1); Mucolipin-1 (Homo sapiens), Q9GZU1; TRPML1-expressing cells, Ca2+ dye fluorescence, FDSS; activation, % (test concentration not listed); 410,000 compounds, 0.12% hits; in the data active = activation above about 50%; inconclusive = mostly about 30% to 49%; also: 0% is about no effect
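TRPML1-DL cells, Tet-induced overnight (~16 h, 37 degrees C), loaded 45-90 min at room temperature with Ca8 no-wash calcium dye plus quencher. FDSS fluorescence: 10 s baseline, compound pin-transfer, 110 s agonist read, then EC80 54-4 (4uM final) and 110 s antagonist read.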
TRPV1 potentiator – HTS Assay for Compounds that Act as Potentiators of the Vanilloid Receptor 1; Transient receptor potential cation channel subfamily V member 1 (Homo sapiens), Q8NER1; TRPV1-expressing cells, Fluo-8 calcium influx, capsaicin EC20 potentiation; potentiation, % at 8.33 µM; 320,000 compounds, 0.02% hits; AID 540277, 2011; in the data active = potentiation above about 80%; inconclusive = between about 30% and that limit; also: 0% is about no effect
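Fluo-8 calcium influx in TRPV1-expressing cells, kinetic read (ex 480/em 520 nm). Compound added and read 3 min for agonist activity, followed by capsaicin at EC20 final and 2 min further read for enhancement.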
Numbers without * were called inactive; u = inconclusive; x = not tested or not shown; ! = repeats disagree.

SMILES | TRHR PAM | TRHR agonist | TRPML1 blocker | TRPV1 ag | TRPML1 ag | TRPV1 potentiator
CN1/C(=C\C=C2/SC(=S)NC2=O)C(C)(C)c2ccccc21 | 0.8 | 82.9* | -1.8 | u | 85.4* | -1.3
COc1cc2c(NC3CCN(C)CC3)nc(N3CCCCC3)nc2cc1OCCCN(C)C | x | x | x | x | -0.2 | x
NS(=O)(=O)c1ccc(CCNC(=O)C2CCCN2S(=O)(=O)c2cccc3nsnc23)cc1 (stereo not given) | 32.4* | 0.0 | -29.8 | -1.9 | -0.3 | -7.5
CCOC(=O)c1c(NC(=O)COC(=O)c2ccccn2)sc(C(=O)N(C)C)c1C | 3.2 | 0.2 | -1.9 | 10.1 | 0.2 | 102.8*
Cc1cc(C)nc(/N=C(\N)Nc2ccc(OCCC(C)C)cc2)n1 | -19.7 | 27.3 | -15.2 | 5.8 | 97.1* | -27.7
CC1CCN(c2ccc3c(c2)S(=O)(=O)c2cccc(C(=O)NCc4cccc(F)c4)c2C3=O)CC1 | -1.1 | 53.4* | 0.8 | u | u | 3.3
Cc1ccc(-c2csc(Nc3ccc(C(=O)O)cc3)[n+]2Cc2ccccc2)cc1 | 32.6* | 0.1 | 0.1 | -2.8 | 0.2 | 10.0
Cc1nc([N+](=O)[O-])cn1CC(=O)c1ccc2c(c1)OCCCO2 | x | x | x | x | -0.4 | x
Cc1ccc(S(=O)(=O)Nc2cc(C(F)(F)F)ccc2N2CCOCC2)c(C)c1 | 3.2 | 1.2 | 1.3 | 22.8 | 63.6* | -7.7
COc1ccc(CCNc2nc(-c3cccnc3)nc3ccccc23)cc1OC | 3.9 | -1.1 | -8.7 | 86.0* | 0.4 | -18.9
O=C(COC(=O)c1cc(=O)[nH]c2ccccc12)c1ccc(Br)cc1 | -4.2 | -1.6 | 5.2 | -3.5 | -0.5 | -12.8
N/C(Cn1nnc(-c2ccccc2)n1)=N\O | -7.5 | 0.3 | -13.6 | 0.5 | 0.0 | -1.6
N#Cc1nc(Nc2ccc(F)cc2)nc(NC2CCCC2)n1 | 4.1 | -0.9 | x | x | x | x
O=C(CC1SC(=O)N(c2ccccc2)C1=O)Nc1ccccc1 (stereo not given) | -4.9 | 0.0 | -3.2 | 1.5 | -0.2 | -5.2
CCN(CC)c1ccc(/C=C/C(=O)c2ccc(Br)cc2)cc1 | -1.4 | 166.0* | -14.1 | 122.8* | 87.8* | 4.2
C[N+](C)(C)c1ccc(/C=C/c2ccnc3ccccc23)cc1 | x | x | x | x | -0.4 | x
CC(=O)c1ccc(NC(=S)Nc2cccc(S(=O)(=O)Nc3c(C)n(C)n(-c4ccccc4)c3=O)c2)cc1 | -1.7 | 3.4 | 52.2 | 0.3 | -0.8 | -8.5
CCCCCCn1c(=O)[nH]c2nc3cc(N)ccc3nc2c1=O | 30.6* | 129.6* | -9.7 | u | 50.8* | 1.3
CC(C)c1ccc(NC2CCCN(C(=O)c3ccnc(Cl)c3)C2)cc1 (stereo not given) | 3.8 | -0.2 | 12.9 | 90.9* | 0.1 | -12.4
CC(=O)Nc1ccc(NC(=O)c2cc([N+](=O)[O-])cc([N+](=O)[O-])c2)cc1 | 38.4* | 0.5 | 2.1 | 2.5 | 0.0 | -12.2
CCCCCCc1cc2cc(-c3nnc(-c4cc(OC)c(OC)c(OC)c4)o3)c(=O)oc2cc1O | -2.8 | -0.6 | -3.0 | 0.7 | 13.4 | -3.5
O=c1ccc2[n+]([O-])c3ccc(O)cc3oc-2c1 | 0.3 | 4.2 | -3.4 | 2.4 | 0.9 | -4.6
S=C(NCCCc1cnc[nH]1)NCCCN(CCc1ccccc1)c1ccc(Br)cn1 | x | x | x | x | 0.1 | x
CCCOc1ccc(NC(=O)c2c(-c3ccccc3)noc2C)cc1 | 10.6 | -0.4 | -7.8 | x | 1.9 | x
Cc1ccnc(NS(=O)(=O)c2ccc(N3C(=O)C4CCCCC4C3=O)cc2)n1 (stereo not given) | 37.2* | -0.7 | -9.5 | -0.1 | 0.7 | 1.7
